Experimental findings from PubChem BioAssay (NCI) are described below.

SMILES strings stand for the structures. About 83,000 compounds went through this panel and 20% of them were active in at least one assay; those are over-represented in the sample as a whole.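 The test compound was applied at a single concentration to cells in 96-well plates for 48 hours, and percent growth was recorded.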 Unmarked numbers belong to inactive results. Activity calls are given as the source filed them. The calls were made as follows: active = growth percent below 10; inactive = the rest.

This assay relates to HL-60(TB) leukemia. Description: NCI-60 one-dose screen, 48 h (100 = growth as untreated, 0 = no growth, -100 = all killed). To be noted: 10 µM unless noted.
Take `CCCNc1nc(C)[nH]c(=O)c1S`: the growth was 92.1%.

For the molecule `CCN1C(=O)N(CC)C2Nn3c(s/c(=C4\C(=O)N(C(C)C)c5ccccc54)c3=O)=NC21` (stereo not given), the growth is 6.28% (active).

`COc1ccccc1N1CCCCC1`: the growth is 101%.

For the molecule `O=c1cc(-c2ccccc2)[nH]n1-c1nc2ccccc2[nH]1`, the growth is 11%.

`CCOC(=O)c1sc(NC(=O)COc2ccc(/C=C3\Cc4ccc(Cl)cc4C3=O)cc2)nc1C`: the growth was 98%.

`O=C(CNc1nc2ccccc2s1)Nc1ccc(-c2nc3ccccc3s2)cc1`: the growth was 99.1%.

As to `CCN1C(=O)N(CC)C2Nn3c(s/c(=C4\C(=O)N(CC(C)C)c5ccccc54)c3=O)=NC21` (stereo not given), the growth was 18.9%.

With `COC(=O)c1c2c(c(C)[n+]([O-])c1C)C(=O)C(NCc1ccc(F)c(Cl)c1)=CC2=O`, the growth is -54.6% (active).

Take `CCOc1ccccc1CN1CCc2nc3cc(C(C)(C)C)[nH]n3c(=O)c2C1`: the growth is 99.4%.

`CCOC(=O)C1C(=O)NC(C(=O)OCC)(C(=O)OCC)C1CC` (stereo not given): the growth was 106%.

As to `NS(=O)(=O)c1ccc(CN2C(=O)c3cccc4cccc(c34)C2=O)cc1`, the growth is 98.6%.

Take `NNC(=O)CNC(=O)Nc1n[nH]c(=S)s1`: the growth is 107%.

As for `O=C(O)c1cccc([N+](=O)[O-])c1O`, the growth is 78.2%.

In the case of `CCOC(=O)/C=C1\SC(=Nc2ccc(C#N)cc2)N(CCN2C(=O)/C(=C/C(=O)OCC)SC2=Nc2ccc(C#N)cc2)C1=O`, the growth was 55.5%.

Regarding `CCCN1[C@@H]2CC[C@H]1/C(=C\c1ccc(OC)c(OC)c1)C(=O)/C2=C/c1ccc(OC)c(OC)c1`, the growth was 20.5%.
